Assay results from PubChem BioAssay.
The source made the active and inactive calls. Unless noted, how the calls were made is not given here.

Tests used:
[1] = compound effects on lung adenocarcinoma cell viability – A549, calcein-AM fluorescence, 48 h, basal, profiling panel (AID 1162); conditions: higher = more signal; further: test concentration not given here
[2] = compound effects on differentiated 3T3-L1 adipocyte viability – cell-based, 3T3-L1 adipocytes, calcein-AM fluorescence, 48 h, basal, profiling panel (AID 1163); conditions: 3T3-L1 adipocytes viability, higher = more signal; further: test concentration not given here
[3] = compound effects on hepatocellular carcinoma cell viability – HepG2, calcein-AM fluorescence, 48 h, basal, profiling panel (AID 1164); conditions: higher = more signal; further: test concentration not given here
[4] = compound effects on multiple myeloma cell viability – MM1S, calcein-AM fluorescence, 48 h, basal, profiling panel (AID 1165); conditions: higher = more signal; further: test concentration not given here
[5] = calcein-AM signal in unstimulated myeloma cells – cell-based, calcein-AM fluorescence, 48 h, PK04 Diversity Set, profiling panel (AID 1166); conditions: RPMI8226 myeloma viability, higher = more signal;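 further: cells grown under basal conditions without added stimulus; test concentration not given here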
[6] = JC-1 mitochondrial signal, unstimulated HepG2 cells – cell-based, JC-1 fluorescence, 24 h, 100 nL compound, profiling panel (AID 1167); conditions: HepG2 mitochondrial potential, higher = more signal; further: test concentration not given here
[7] = JC-1 mitochondrial signal, unstimulated adipocytes – cell-based, JC-1 fluorescence, 3T3-L1 adipocytes, 24 h, 100 nL compound, profiling panel (AID 1168); conditions: JC-1 mitochondrial fluorescence, higher = more signal, called active from +8 up or from −8 down; further: test concentration not given here
[8] = JC-1 mitochondrial signal, unstimulated myeloma cells – cell-based, JC-1 fluorescence, RPMI8226, 24 h, 100 nL compound, profiling panel (AID 1169); conditions: JC-1 mitochondrial potential fluorescence, higher = more signal; further: test concentration not given here
[9] = JC-1 mitochondrial signal, unstimulated MM1S myeloma – cell-based, JC-1 fluorescence, 24 h, 100 nL compound, profiling panel (AID 1170); conditions: MM1S mitochondrial potential, higher = more signal; further: test concentration not given here
[10] = resazurin metabolic signal in A549 cells – cell-based, resazurin fluorescence, 24 h, PK04 Diversity Set, profiling panel (AID 1171); conditions: A549 viability, higher = more signal, called active from +8 up or from −8 down; further: test concentration not given here
[11] = resazurin metabolic signal in HepG2 cells – cell-based, resazurin fluorescence, 24 h, PK04 Diversity Set, profiling panel (AID 1172); conditions: HepG2 viability, higher = more signal; further: test concentration not given here
[12] = budding yeast growth changes without added modifier – OD600, strain BY4716, 24 h, basal condition, primary screen (AID 1173); conditions: S. cerevisiae BY4716 growth, OD600, 24 h; higher = more signal, called active from +8 up or from −8 down
[13] = viability profiling in MM1S myeloma cells – cell-based, resazurin fluorescence, basal, 24 h, PK04 Diversity Set, profiling panel (AID 1174); conditions: higher = more signal, called active from +8 up or from −8 down; further: test concentration not given here
[14] = biological target: Dihydroorotate dehydrogenase (quinone), mitochondrial (Plasmodium falciparum (isolate 3D7)) (UniProt Q08210); assay: inhibition of P. falciparum DHODH – biochemical, C-terminal His tag, absorbance 600 nm, primary screen (AID 1175); conditions: PfDHODH enzyme, DCIP absorbance 600 nm; higher = more signal, called active from +8 up or from −8 down;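 further: recombinant parasite enzyme with a five histidine tag at its C terminus; test concentration not given here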
[15] = inhibition of PAO1 biofilm formation – strain PAO1, LB-PBS medium, absorbance 600 nm, primary screen (AID 1176); further: test concentration not given here; conditions: P. aeruginosa PAO1 growth/biofilm, A600, 12 h; higher = more signal
[16] = growth modulation of vineyard yeast isolate – strain RM11-1a, OD600, basal, 24 h, primary screen (AID 1177);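 further: cultures grown under basal conditions with no added stressor; test concentration not given here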; conditions: S. cerevisiae RM11-1a growth, OD600, 24 h; higher = more signal, called active from +8 up or from −8 down
[17] = growth of efflux-deficient E. coli DRC39 – strain DRC39, OD650, 24 h, E. coli filamentation inducers, primary screen (AID 1178);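 further: growth measured as culture turbidity by optical density at 650 nm; test concentration not given here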; conditions: E. coli DRC39 acrAB, higher = more signal, called active from +8 up or from −8 down
[18] = growth of efflux-deficient E. coli DRC39 – strain DRC39, OD650, 48 h, E. coli filamentation inducers, primary screen (AID 1179);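 further: screen aims at cell division blockers that make cells filament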; conditions: E. coli DRC39 delta-acrAB growth, higher = more signal, called active from +8 up or from −8 down
[19] = viability profiling in RPMI8226 myeloma cells – cell-based, resazurin fluorescence, basal, 24 h, PK04 Diversity Set, profiling panel (AID 1180); conditions: higher = more signal;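 further: RPMI8826 multiple myeloma cell line at 5000 cells per well; test concentration not given here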
[20] = biological target: E3 ubiquitin-protein ligase XIAP (Homo sapiens) (UniProt P98170); assay: small molecules binding XIAP protein – biophysical, small-molecule microarray, fluorescence 635 nm, primary screen (AID 1181); conditions: higher = more signal;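 further: score merges 667 nm emission and signal to noise over triplicate slides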
E3 ubiquitin-protein ligase XIAP (Homo sapiens), sequence (P98170 whole entry, looked up): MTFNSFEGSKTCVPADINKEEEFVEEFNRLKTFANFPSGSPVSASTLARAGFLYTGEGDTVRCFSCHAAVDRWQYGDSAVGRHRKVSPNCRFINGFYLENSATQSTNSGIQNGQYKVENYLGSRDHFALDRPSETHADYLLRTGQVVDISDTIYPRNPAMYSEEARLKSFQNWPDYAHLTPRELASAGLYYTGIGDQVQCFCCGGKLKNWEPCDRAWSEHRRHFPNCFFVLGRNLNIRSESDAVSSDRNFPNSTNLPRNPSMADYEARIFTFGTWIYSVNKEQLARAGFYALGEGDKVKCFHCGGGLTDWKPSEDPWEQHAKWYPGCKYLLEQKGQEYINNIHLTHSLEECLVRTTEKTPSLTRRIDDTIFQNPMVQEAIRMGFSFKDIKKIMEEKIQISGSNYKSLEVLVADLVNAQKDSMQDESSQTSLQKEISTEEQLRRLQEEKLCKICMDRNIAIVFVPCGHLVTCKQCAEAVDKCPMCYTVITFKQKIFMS

Dihydroorotate dehydrogenase (quinone), mitochondrial (Plasmodium falciparum (isolate 3D7)), sequence (Q08210 whole entry, looked up): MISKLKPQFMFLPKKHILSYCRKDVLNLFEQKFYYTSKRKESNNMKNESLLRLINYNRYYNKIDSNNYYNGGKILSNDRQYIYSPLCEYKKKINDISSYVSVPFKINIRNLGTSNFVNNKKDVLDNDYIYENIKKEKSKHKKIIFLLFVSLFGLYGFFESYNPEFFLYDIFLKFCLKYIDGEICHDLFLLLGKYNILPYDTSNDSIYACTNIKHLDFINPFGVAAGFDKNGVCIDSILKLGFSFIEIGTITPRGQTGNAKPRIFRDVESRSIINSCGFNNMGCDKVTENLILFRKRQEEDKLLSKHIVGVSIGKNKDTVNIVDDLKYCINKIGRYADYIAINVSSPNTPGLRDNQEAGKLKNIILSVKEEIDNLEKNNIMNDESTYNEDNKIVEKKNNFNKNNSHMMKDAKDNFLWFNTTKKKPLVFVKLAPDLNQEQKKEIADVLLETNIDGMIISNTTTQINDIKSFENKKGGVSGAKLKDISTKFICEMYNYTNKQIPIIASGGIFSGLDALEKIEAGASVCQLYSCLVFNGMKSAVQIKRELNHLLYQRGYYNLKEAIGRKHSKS

Structure (SMILES)	z-score [1]	z-score [2]	z-score [3]	z-score [4]	z-score [5]	z-score [6]	z-score [7]	z-score [8]	z-score [9]	z-score [10]	z-score [11]	z-score [12]	z-score [13]	composite z-score [14]	z-score [15]	z-score [16]	z-score [17]	z-score [18]	z-score [19]	composite z-score [20]
Cc1ccc([C@H]2C(C(=O)O)=C[C@@H](C(C)C)N2S(=O)(=O)c2ccc(C)cc2)cc1	-0.828	-0.762	-0.639	0.0411	-1.48	-0.713	-0.385 (inactive)	0.59	-0.809	-0.194 (inactive)	-0.357	-0.502 (inactive)	-0.645 (inactive)	-0.695 (inactive)	0.546 (inactive)	-0.577 (inactive)	-0.717 (inactive)	0.0184 (inactive)	-1.4	0.0264
C=CC[C@]1(C(=O)O)N=C(c2ccc(OCCCO)cc2)O[C@H]1c1ccccc1CN=[N+]=[N-]	1.32	-1.06	0.243	0.869	0.293	-0.131	0.0284 (inactive)	-0.57	-0.587	-0.506 (inactive)	0.13	-0.518 (inactive)	-2.6 (inactive)	0.381 (inactive)	-0.555 (inactive)	0.363 (inactive)	0.104 (inactive)	0.619 (inactive)	-0.728	0.117
CC(c1ccccc1)C(O)C1C=CC2C(=O)N(c3ccccc3)C(=O)C2N1Nc1ccccc1F (stereo not given)	-0.221	-0.146	-0.77	0.214	-0.975	-1.13	-0.994 (inactive)	0.387	-0.289	0.959 (inactive)	0.677	-0.817 (inactive)	0.0907 (inactive)	0.549 (inactive)	0.533 (inactive)	-1.12 (inactive)	0.0976 (inactive)	0.669 (inactive)	1.21	0.0859
O=C1OCCC=C[C@H]2OC34C=CCN(CCN5CCOCC5)C(=O)[C@H]3N(CCO)C(=O)[C@@H]4C12 (stereo not given in full)	-0.53	-0.246	-0.209	0.471	-0.253	-0.659	-0.293 (inactive)	-0.578	-0.47	-0.948 (inactive)	-0.0535	-0.663 (inactive)	-1.45 (inactive)	-1.85 (inactive)	0.0962 (inactive)	-0.249 (inactive)	-1.14 (inactive)	-0.99 (inactive)	-0.6	0.0264
CCCC[C@@H]1C[C@H]1[C@@H](NC(=O)c1ccccc1)c1ccccc1	-1.2	-0.902	-1.02	-1.43	-1.48	-2.36	-1.07 (inactive)	0.203	-1.25	-0.324 (inactive)	0.237	1.21 (inactive)	-0.694 (inactive)	-0.113 (inactive)	-0.471 (inactive)	0.601 (inactive)	0.104 (inactive)	0.233 (inactive)	-1.07	-0.0289
O=C1O[C@@H](c2ccccc2)[C@@H](c2ccccc2)N2[C@@H](c3ccc(O)cc3)[C@]3(C(=O)Nc4ccccc43)[C@@H](C(=O)NC[C@H](O)c3ccccc3)[C@H]12	0.0061	0.874	-0.121	-0.0487	-1.08	-1.5	-0.377 (inactive)	-0.774	0.32	0.314 (inactive)	1.42	-0.882 (inactive)	0.616 (inactive)	0.609 (inactive)	-0.489 (inactive)	0.0813 (inactive)	0.389 (inactive)	-0.163 (inactive)	-0.273	0.272
CC(C)N1C(=O)c2ccccc2[C@](C)(C(=O)NCCCN(C)C)[C@@H]1c1ccc(CO)cc1	0.415	0.302	0.446	-0.0937	-0.384	0.861	-0.253 (inactive)	-0.13	0.413	0.565 (inactive)	0.257	-0.919 (inactive)	0.627 (inactive)	0.0044 (inactive)	-0.522 (inactive)	-0.283 (inactive)	0.0957 (inactive)	-0.429 (inactive)	0.842	0.0871
COc1ccc([Si](C)(C)[C@H]2[C@H](CC(=O)N(CCO)Cc3ccccc3)O[C@@]3(C(=O)N(Cc4cccc(N5C(=O)c6cccc7cccc5c67)c4)c4ccccc43)[C@@H]2C)cc1	-0.191	0.996	-1.5	-0.883	-4.29	0.0381	2.83 (inactive)	-1.06	-1.08	-2.32 (inactive)	-0.101	0.476 (inactive)	-3.19 (inactive)	-2.98 (inactive)	1.98 (inactive)	0.768 (inactive)	0.67 (inactive)	0.865 (inactive)	-2.93	0.0564
COc1ccc([Si](C)(C)[C@H]2[C@H](CC(=O)N3Cc4ccccc4C[C@H]3CO)O[C@@]3(C(=O)N(Cc4cccc(I)c4)c4ccccc43)[C@@H]2C)cc1	-0.817	0.0894	-0.693	-2.42	-4.12	1.33	0.814 (inactive)	-1.06	-0.605	-1.84 (inactive)	-0.779	-1.08 (inactive)	-2.22 (inactive)	-1.01 (inactive)	1.13 (inactive)	1.55 (inactive)	0.517 (inactive)	-0.152 (inactive)	-1.59	-0.157
